Screening results from PubChem.
Many of the other results were omitted from the sample, so hits are more common in it than they were.
miR122 inh: miR-122 sensor activation; Huh7 psiCHECK-miR122 Renilla luciferase sensor, 48 h; activation, % at 12.5 µM; 340,000 compounds, 0.14% hits;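 active = mean activation of 30% or more, with every replicate also reaching 30%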;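 also: 0% = median of neutral control wells and 100% = median of positive control wells; higher luciferase signal means stronger suppression of miR-122 activity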
Starred values were filed as active, the others as inactive.

SMILES | miR122 inh
C[C@H](CO)N1C[C@H](C)[C@H](CN(C)C(=O)C2CCCCC2)Oc2ncc(-c3ccccc3F)cc2C1=O | -1
CCS(=O)(=O)Nc1ccc2c(c1)C(=O)N(C)C[C@@H](OC)[C@H](C)CN(CC1CCCC1)[C@H](C)CO2 | 38*
COc1ccc(NC(=O)N(C)C[C@@H]2Oc3ncc(C#Cc4cccc(F)c4)cc3C(=O)N([C@H](C)CO)C[C@@H]2C)cc1 | 11
C[C@@H]1CN([C@H](C)CO)S(=O)(=O)c2ccc(C#C[C@@H](C)O)cc2O[C@@H]1CN(C)Cc1cccnc1 | -3
CCC(=O)N(C)C[C@H]1Oc2ncc(C#Cc3ccccc3OC)cc2C(=O)N([C@H](C)CO)C[C@H]1C | 1
CCCC#Cc1ccc2c(c1)O[C@H](CN(C)C(=O)CC)[C@@H](C)CN([C@@H](C)CO)S2(=O)=O | -34
C[C@H](CO)N1C[C@H](C)[C@@H](CN(C)Cc2ccccc2C(=O)O)Oc2ncc(C3=CCCCC3)cc2C1=O | -20
O=S(=O)(c1ccc(F)cc1)N1C[C@H]2[C@@H](c3ccccc31)[C@@H](CO)N2Cc1ccc2c(c1)OCO2 | -100
CCC(=O)N(C)C[C@H]1Oc2ncc(C#Cc3cccnc3)cc2C(=O)N([C@H](C)CO)C[C@@H]1C | 0
CCCC#Cc1ccc2c(c1)O[C@H](CN(C)C(=O)c1ccncc1)[C@H](C)CN([C@@H](C)CO)S2(=O)=O | 31*
CN1C(=O)c2cc(NC(=O)c3cccs3)ccc2OC[C@H]2O[C@H](CC(=O)NCC(F)(F)F)CC[C@H]21 | 50*
N=c1c2c(-c3ccccc3)c(-c3ccccc3)n(Cc3ccco3)c2ncn1CCO | 43*
C[C@H](CO)N1C[C@H](C)[C@@H](CN(C)C)Oc2ncc(C#CC3CC3)cc2C1=O | 2
C/C=C/c1ccc2c(c1)O[C@@H](CN(C)S(=O)(=O)c1ccccc1OC)[C@H](C)CN([C@@H](C)CO)S2(=O)=O | -3
CCCNC(=O)C[C@H]1CC[C@H]2[C@H](COc3ccc(NC(=O)Cc4cccs4)cc3C(=O)N2C)O1 | -167
C[C@H](CO)N1C[C@H](C)[C@H](CN(C)CC2CCCCC2)Oc2c(NC(=O)C3CCOCC3)cccc2C1=O | -104
C[C@H](CO)N1C[C@H](C)[C@@H](CN(C)C(=O)Cc2ccccc2)Oc2cc(C#Cc3ccccc3F)ccc2S1(=O)=O | -18
CN(C[C@@H]1[C@@H](c2ccccc2)[C@@H](CO)N1Cc1ccccn1)S(C)(=O)=O | -92
C[C@@H]1CN([C@@H](C)CO)C(=O)c2cc(-c3cncnc3)cnc2O[C@H]1CN(C)Cc1ccccc1 | -4
C[C@@H]1CN([C@@H](C)CO)S(=O)(=O)c2ccc(C3=CCCCC3)cc2O[C@@H]1CN(C)C(=O)CC1CC1 | -3
CNC[C@H]1Oc2cc(C#Cc3cccc(F)c3)ccc2S(=O)(=O)N([C@H](C)CO)C[C@@H]1C | 9
CCCN(C)C[C@@H]1Oc2cc(C#CC3CC3)ccc2S(=O)(=O)N([C@@H](C)CO)C[C@@H]1C | 3
C[C@H](CO)N1C[C@H](C)[C@H](CN(C)Cc2ccccn2)Oc2ncc(C#CCC3CCCC3)cc2C1=O | 0
COc1ccc(C#Cc2ccc3c(c2)O[C@H](CN(C)C(=O)CN2CCOCC2)[C@@H](C)CN([C@@H](C)CO)S3(=O)=O)cc1 | 43*
CO[C@H]1CN(C)C(=O)c2cc(NC(=O)c3ccc(F)cc3)ccc2OC[C@@H](C)N(C)C[C@H]1C | -3
SMILES | miR122 inh
C[C@H]1CN([C@@H](C)CO)C(=O)c2cc(/C=C/c3ccccc3)cnc2O[C@@H]1CN(C)Cc1ccccc1F | 7
COc1ccc(C#Cc2cnc3c(c2)C(=O)N([C@@H](C)CO)C[C@@H](C)[C@@H](CN(C)CC2CCCC2)O3)cc1 | 11
O=C1NC(=O)/C(=C\c2ccccc2OCc2ccc([N+](=O)[O-])cc2)N1 | 37*
CCCC(=O)Nc1ccc2c(c1)C(=O)N(C)C[C@H](OC)[C@H](C)CN(CCC)[C@H](C)CO2 | 0
CC(C)NC(=O)N(C)C[C@@H]1Oc2ncc(C3=CCCCC3)cc2C(=O)N([C@@H](C)CO)C[C@H]1C | -3
C[C@H]1CN([C@@H](C)CO)S(=O)(=O)c2ccc(C#CC3CC3)cc2O[C@@H]1CN(C)C(=O)C1CC1 | -10
CNC[C@@H]1Oc2ncc(C#Cc3ccncc3)cc2C(=O)N([C@H](C)CO)C[C@@H]1C | 2
COc1cccc(C#Cc2ccc3c(c2)O[C@H](CN(C)C(C)=O)[C@@H](C)CN([C@H](C)CO)S3(=O)=O)c1 | -13
COc1ccc(NC(=O)Nc2ccc3c(c2)OC[C@@H](C)NC[C@@H](C)[C@@H](OC)CN(C)C3=O)cc1 | 3
C[C@@H]1CN([C@@H](C)CO)C(=O)c2cc(Br)cnc2O[C@@H]1CN(C)C(=O)NC1CCCC1 | 5
COCC(=O)NC[C@H]1[C@H](c2ccccc2)[C@@H](CO)N1C(=O)c1ccccc1 | -100
COc1ccc(S(=O)(=O)NCc2ccccn2)cc1NC(=O)c1ccc(C)cc1 | -94
C[C@H]1CN([C@@H](C)CO)S(=O)(=O)c2ccc(-c3ccccc3)cc2O[C@H]1CN(C)Cc1cncnc1 | 1
